Screening results (PubChem)
Most compounds without a hit are left out; they make up all but 3.7% or so of the library.
tim10-1 inh: growth inhibitors of tim10-1 mutant yeast; inhibition, % at 20 µM; S. cerevisiae tim10-1 ts strain growth, BacTiter-Glo, 24 h; 2.2% of 330,000 active; AID 463190;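 active = inhibition of at least 40%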;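 also: mutant grown at 25 °C; 0% = DMSO wells with yeast and 100% = wells holding no yeast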
PfHsp90 yeast 2: growth inhibition of yeast expressing Plasmodium Hsp90. inhibition, % at 9.4 µM. S. cerevisiae expressing PfHsp90, BacTiter-Glo ATP, 48 h; yeast lacking PDR1 and PDR3 efflux regulators. 0.32% of 310,000 active. AID 504621;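 active = every replicate shows inhibition above about 80%, whatever the replicate mean, limit read from the data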;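 also: 0% = DMSO neutral controls and 100% = 20 µM radicicol positive controls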
NLRP3 yeast inh: inhibitors of NALP3 inflammasome in yeast; Yeast reconstituted NLRP3/ASC/caspase-1, beta-gal luminescence, 24 h; inhibition, % at 10 µM; 0.39% of 330,000 active; AID 2825;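 active = inhibition of 50% or more; inactive = inhibition below 50%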;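 also: plate controls were induced DMSO wells for no effect and uninduced yeast grown without galactose for full effect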
tim23-1 inh: growth inhibitors of tim23-1 mutant yeast; S. cerevisiae tim23-1 growth, BacTiter-Glo luminescence, 24 h; inhibition, % at 20 µM; 1.3% of 330,000 active; AID 463212;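 active = growth inhibition of the mutant yeast at or above 50%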;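 also: temperature-sensitive mutant grown at 25 °C; plate controls were DMSO-treated mutant yeast for no effect and medium wells lacking yeast for full effect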
TIM10 inh: inhibits growth of TIM10 yeast strain. S. cerevisiae TIM10 strain growth, BacTiter-Glo luminescence, 24 h. inhibition, % at 10 µM. 1.4% of 330,000 active;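 active = inhibition of 40% or more at the single tested concentration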;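 also: wild-type TIM10 isogenic control strain grown at permissive 25 °C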
tim10 confirm: TIM10 yeast growth inhibition, confirmed | shares compounds with TIM10 inh | S. cerevisiae tim10 strain growth, BacTiter-Glo luminescence, 24 h | AID 463215 | 63% of 4,600 active | inhibition, % at 10 µM;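 active = inhibition of yeast growth at or above a set limit in either of two replicates at 10 µM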;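 also: this counterscreen used the strain with wild-type TIM10; 0% = yeast with DMSO and 100% = medium wells lacking yeast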
An asterisk follows results filed as active; . = no result shown.

SMILES	tim10-1 inh	PfHsp90 yeast 2	NLRP3 yeast inh	tim23-1 inh	TIM10 inh	tim10 confirm
OCC(Cc1ccccc1)Nc1c2ccccc2nc2ccccc12 (stereo not drawn)	14	-5	6	27	56*	-7
CCn1c(SC/C=C/c2ccccc2)nnc1-c1cccs1	7	.	21	45	27	.
Cn1c(/C=C/c2ccccc2)nc2ccccc21	20	63	42	49	55*	48*
COc1ccc(S(=O)(=O)n2nc(OC(=O)C3CCCCC3)cc2N)cc1	38	-1	5	26	46*	-14
O=C(Nc1cc2c3c(c1)CC(=O)N3CCC2)c1ccc(F)cc1	-9	.	22	-19	3	.
CC(C)Oc1ccc(S(=O)(=O)N2CCOCC2)cc1NC(=O)CCCSc1ccccc1	24	-12	17	21	16	.
Cc1cc(C)c2c(N)c3ccccc3nc2n1	36	-18	6	1	45*	22
CCC(C)N=CC1=C(O)CC(c2ccccc2)CC1=O (stereo not drawn)	9	-9	1	6	-10	.
O=C(c1cccc(C(=O)N(c2ccccn2)C2CCCCC2)c1)N(c1ccccn1)C1CCCCC1	39	-22	4	28	7	.
Cc1ccccc1N1C(=O)CC(Sc2nnc(-c3ccccc3)o2)C1=O (stereo not drawn)	33	27	31	31	44*	44*
COc1ccc(C(=O)COC(=O)c2c(-c3ccccc3)noc2C)c(OC)c1	20	.	-5	-6	-4	.
CCOC(=O)c1cc2cc3ccccc3cc2[nH]1	32	-25	12	45	43*	12
CCN(CC)C(=O)[C@H]1C[C@H](CC(=O)NCCc2ccccn2)C(=O)N2CCc3c([nH]c4cc(-c5ccco5)ccc34)[C@]12C	1	13	.	14	-5	.
CC(C)(C)c1ccc(OCC(=O)NNC(=S)NC(=O)c2ccccc2[N+](=O)[O-])c(Br)c1	36	-16	26	45	49*	44*
CSC1=NC(=O)/C(=C/c2ccc(SC)cc2)S1	24	.	16	24	49*	21
CCO[C@H]1OC(C(=O)Nc2ccccc2)=C[C@@H](c2coc3ccccc3c2=O)[C@@H]1CCCO	16	-44	-5	-9	-8	.
CSc1nnc(NC(=O)c2nc(S(=O)(=O)Cc3ccccc3)ncc2Cl)s1	14	14	12	15	10	.
O=C(Nc1cccc2ccccc12)N1CCc2ccccc2C1	24	4	27	15	40*	-20
O=C(Cc1ccc(Cl)cc1)NC(=S)Nc1ccccc1N1CCOCC1	28	-118	-6	44	42*	34*
O=C(c1ccccc1)c1ccc(OCC(O)CNCc2ccc(F)cc2)cc1 (stereo not drawn)	.	44	.	.	.	.
CCc1cc2cc(C)cc(C)c2nc1Cl	-3	-5	2	7	6	.
c1csc(C2Nc3ccccc3-c3nc4ccccc4n32)c1 (stereo not drawn)	38	-15	4	34	22	.
COc1ccccc1-n1cnc2c(c1=O)c1nc3ccccc3nc1n2-c1ccc(C)cc1	39	-11	-4	34	46*	21
CCOC(=O)C1=C(C)NC(=S)N(C(C)=O)C1c1ccc(OC)c(OC)c1 (stereo not drawn)	-3	-1	14	19	10	.
CCOC(=O)C1=C(C)NC(=S)NC1c1ccc(-c2ccc(Cl)cc2)o1 (stereo not drawn)	29	-37	7	29	44*	33*
SMILES	tim10-1 inh	PfHsp90 yeast 2	NLRP3 yeast inh	tim23-1 inh	TIM10 inh	tim10 confirm
c1ccc(-c2csc3nnc(SCc4ccc5c(c4)OCCO5)n23)cc1	39	-15	3	40	41*	30*
O=C(Nc1cccnc1)c1ccc([N+](=O)[O-])o1	-5	8	15	10	-29	.
O=C(NCC(=O)N1CCN(Cc2ccc3c(c2)OCO3)CC1)c1ccccc1F	-14	11	20	11	97*	-11
CCCCNC(=O)C(C#N)c1nc2ccccc2nc1N1CCN(Cc2ccc3c(c2)OCO3)CC1 (stereo not drawn)	.	8	.	.	.	.
O=C(COC(=O)CC1CC2CCC1C2)NCc1ccc(F)cc1 (stereo not drawn)	5	.	9	22	3	.
CNC(=S)Nc1ccc(Nc2ccccc2)cc1	23	23	13	11	11	.
O=C(Cn1cc(/C=C\[N+](=O)[O-])c2ccccc21)Nc1ccccc1	38	4	-4	38	43*	55*
COCCNC(=O)/C(C#N)=C/c1cccc(NC(=O)c2ccccc2Cl)c1	38	11	27	31	27	.
